# From PubChem BioAssay (NCATS)
# Results filed as inconclusive are left out. A call without a number means that no potency is given here. Calls of active or inactive are those of the source. The call rests on the fitted dose curve; in most records, active means well fitted activation curve with a large enough effect in the main read-out, with a control signal flat (not every such curve was filed as active); inconclusive means small, poorly fitted or top-dose-only effect, or effect the other way, or a change in a side signal; inactive means flat fitted curve, though single readings scatter. Residues, ends and D or L forms follow the SMILES beside them. *: point of attachment. Cbz = O=C(OCc1ccccc1)*
# Biological target: 3',5'-cyclic-AMP phosphodiesterase 4B (Homo sapiens) (UniProt Q07343)
# Sequence (Q07343 whole entry, looked up): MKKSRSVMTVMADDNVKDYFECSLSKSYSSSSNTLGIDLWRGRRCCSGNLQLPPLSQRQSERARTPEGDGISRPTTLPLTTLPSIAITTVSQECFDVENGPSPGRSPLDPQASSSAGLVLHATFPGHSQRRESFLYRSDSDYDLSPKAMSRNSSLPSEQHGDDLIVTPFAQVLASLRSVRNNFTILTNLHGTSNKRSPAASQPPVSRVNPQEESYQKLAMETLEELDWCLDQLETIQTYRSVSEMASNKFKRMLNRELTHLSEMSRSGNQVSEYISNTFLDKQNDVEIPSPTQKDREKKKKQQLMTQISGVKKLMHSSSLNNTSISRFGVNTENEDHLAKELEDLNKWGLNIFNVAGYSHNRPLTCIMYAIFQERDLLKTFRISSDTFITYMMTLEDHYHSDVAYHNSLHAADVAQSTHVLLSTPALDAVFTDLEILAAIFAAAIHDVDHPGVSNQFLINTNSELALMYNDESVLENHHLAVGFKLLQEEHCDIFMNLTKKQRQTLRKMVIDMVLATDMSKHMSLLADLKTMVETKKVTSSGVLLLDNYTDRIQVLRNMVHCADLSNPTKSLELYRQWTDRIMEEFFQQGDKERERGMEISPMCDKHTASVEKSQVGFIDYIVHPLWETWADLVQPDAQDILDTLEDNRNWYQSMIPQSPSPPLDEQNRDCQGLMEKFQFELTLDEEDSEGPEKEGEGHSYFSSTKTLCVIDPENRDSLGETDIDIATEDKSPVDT
# Experiment: qHTS Assay for Inhibitors of PDE-IV (AID 607)
# Details: HEK293 ACTOne CNG channel cells, membrane potential fluorescence; series mostly up to 22.9 µM
# Source text: NIH Chemical Genomics Center [NCGC]
# NIH Molecular Libraries Screening Centers Network [MLSCN]
# The cyclic nucleotide phosphodiesterases (PDEs) are proteins that catalyze hydrolysis of 3', 5'-cyclic nucleotides, such as cyclic adenosine monophosphate (cAMP) and cyclic guanosine monophosphate (cGMP), to their corresponding 5'-nucleotide monophosphates. These enzymes play an important role in controlling cellular concentrations of cyclic nucleotides and have a central role in a variety of intracellular signaling events. cAMP PDEs are emerging as a promising class of drug targets in asthma and cardiovascular disease therapeutic areas.
# There are no commercially available cell-based screening assays for PDE inhibitors: currently biochemical assays are done using pure substrates (cAMP or cGMP) and purified recombinant PDE enzymes. As with other biochemical screens on intracellular targets, false positives and false negatives may result from issues involving cell membrane permeability, cellular metabolism, and the like.
# Here we report the development of a cell-based screening assay for cAMP phosphodiesterase (PDE) inhibitors. The assay is based on the BD ACTOne# technology (BD Biosciences) which utilizes a modified cyclic nucleotide-gated channel (CNG) to monitor intracellular cAMP changes in live cells. The CNG channel is localized on the plasma membrane, and opens when the intracellular cAMP level increases, resulting in ion flux and cell membrane depolarization. The influx of cations through the CNG channel can be quantified using membrane potential (MP) dyes. We modified the BD ACTOne technology to allow the detection of PDE inhibitors, and performed an inhibitor screen for PDE-IV, which is expressed endogenously in HEK293 cells. We optimized this assay in homogeneous 1536-well plate assay format for high throughput screening.
# NCGC Assay Protocol Summary:
# The medium contained 10% FBS (Invitrogen), 2 mM L-glutamine, and 250 ug/ml G418 (Cellgro) and 1 ug/ml puromycin (Clontech). ACTOneTM parental cells (BD Biosciences) were maintained in the same medium without puromycin.
# The activity of the CNG channel was measured by BD ACTOneTM membrane potential dye kit (BD Biosciences). Forskolin, a positive control for cAMP activation and RO 20-1724, a PDE inhibitor, were both purchased from Sigma and solublized in DMSO.
# Sequence,Parameter,Value,Description
# 1,Reagent,3 uL,1000 cells/well 1536 TC treated Black plate
# 3,Compound,0.5 uL,Kalypsys dispense RO 20-1724 100 uM final [A]
# 4,Reagent,3 uL,BD membrane potential dye
# 6,Compound,23 nL,Final concentration was 0.7nM to 22.9uM
# 8,Detector,EX 535 / EM 590 [B],Envision
# Footnotes: [A] The stock 2 mM RO 20-1724 PDE inhibitor was made in 10 % DMSO. Parental cell line received 10 uM forskolin + 100 uM RO. [B] Envsion settings: Bottom Excitation 535/20 nm top emission 590/20, gain of 150 and 5 flashes per well.
# Keywords: PDE, PDE-IV, cytotoxicity, flourescence, MLSMR, MLSCN, NIH Roadmap, qHTS, NCGC
row,Structure (SMILES),Potency
1,O=C(O)C1=CC(=C(c2ccc(O)c(C(=O)O)c2)c2ccc(O)c(C(=O)O)c2)C=CC1=O,inactive
2,O=C(OCCN1CCOCC1)C1(c2ccccc2)CCCCC1,inactive
3,C[C@H](O)C(=O)C1=Nc2c(nc(N)[nH]c2=O)NC1,inactive
4,C[C@H](NC(=O)/C(C#N)=C/c1ccc(O)c(O)c1)c1ccccc1,inactive
5,O=c1[nH]ccc2c(O)cccc12,inactive
6,Nc1ccc(N2C(=O)c3ccccc3C2=O)c(Cl)c1,inactive
7,Cc1cc2c(cc1Cl)N(C(=O)Nc1ccnc3ccccc13)CC2,inactive
8,NC(=O)CNCCC(c1ccccc1)c1ccccc1,inactive
9,O=C(O)c1ccccc1Nc1cccc(OCc2ccc3ccccc3n2)c1,inactive
10,O=c1onc2cnc3ccccc3n12,inactive
11,CSC(=N)N,inactive
12,N[C@H](C(=O)O)c1cc(O)cc(O)c1,inactive
13,C/C(=C\c1ccc(C(=O)O)cc1)c1ccc2c(c1)C(C)(C)CCC2(C)C,inactive
14,Cc1cccc(C(=O)NCN2CCN(c3ccccc3C#N)CC2)c1,inactive
15,CNc1cc(NS(=O)(=O)c2ccc(N)cc2)nc(NC)n1,inactive
16,C#CCn1c(=O)c2c(ncn2C)n(C)c1=O,inactive
17,NCCNS(=O)(=O)c1cccc2c(Cl)cccc12,inactive
18,COc1ccccc1N1CCN(CCN(C(=O)c2ccc(F)cc2)c2ccccn2)CC1,inactive
19,CC(=O)C(C)=O,inactive
20,CC[C@@H]1Cc2cc(O)ccc2C2=C1c1ccc(O)cc1C[C@H]2CC,inactive

row,Structure (SMILES),Potency
1,CC(C)[C@H](NC(=O)OCc1ccccc1)C(=O)N[C@H](C=O)Cc1ccccc1 (Cbz-Val-Phe-aldehyde),inactive
2,O=C(O)/C(=C/c1c(C(=O)O)[nH]c2cc(Cl)cc(Cl)c12)c1ccccc1,inactive
3,N#C/C(=C\c1ccc(O)c(O)c1)C(=O)NCCc1ccccc1,inactive
4,N#CC(C#N)=C(N)/C(C#N)=C/c1ccc(O)cc1,inactive
5,Cn1c(=O)c2[nH]c(-c3ccc(S(=O)(=O)O)cc3)nc2n(C)c1=O,inactive
6,COc1cc(CC(=O)O)ccc1O,inactive
7,O=C(O)C1=CCCNC1,inactive
8,COc1ccc(C(=O)NCc2cccnc2)cc1C(=O)NCc1cccnc1,inactive
9,Nn1nnc2ccccc21,inactive
10,COCc1nc2c([nH]1)c(=O)n(C)c(=O)n2CC(C)C,inactive
11,N=C(N)c1ccccc1,inactive
12,C[N+](C)(C)CC=O,inactive
13,NC[C@@H]1O[C@H](c2ccccc2)Cc2c1ccc(O)c2O,inactive
14,Cn1cc(C(=O)OCC2CCN(CCNS(C)(=O)=O)CC2)c2ccccc21,inactive
15,NC(N)=NC(N)=Nc1ccccc1,inactive
16,O=C(O)c1cc(=O)cc(C(=O)O)[nH]1,inactive
17,NC(=O)c1ccccc1,inactive
18,N#Cc1cc2nc(O)c(O)nc2cc1[N+](=O)[O-],inactive
19,CNCCNS(=O)(=O)c1cccc2cnccc12,inactive
20,O=C1Cc2c([nH]c3ccc(Br)cc23)-c2ccccc2N1,inactive
